From PubChem BioAssay (Tox21)
Several values for one entry are separate records, joined by “and”; a condition that tells them apart may be missing. Identical values can stand only once. Records with an inconclusive call do not appear. Entries that show only a call come without a potency. More than one record can exist for a structure, and the calls need not agree. Activity calls are given as the source filed them. Calls follow the shape of the full dose curve.

Molecular target: Retinoic acid receptor RXR-alpha (Homo sapiens) (UniProt P19793)
Experiment: qHTS assay to identify small molecule agonists of the RXR signaling pathway (AID 1159527); also: nearly all actives have a fitted effect of over 35% in size
Conditions: HEK293T RXRa-UAS-bla, beta-lactamase ratio, 16 h; series mostly up to 76.8 µM
Description: U.S. Tox21 Program National Center for Advancing Translational Sciences [NCATS] NIH Chemical Genomics Center [NCGC] U.S. Environmental Protection Agency [EPA] National Institutes of Environmental Health Sciences [NIEHS] National Toxicology Program [NTP] U.S. Food and Drug Administration [FDA] Tox21 Assay Overview: The Retinoid X receptor (RXR), a nuclear hormone receptor expressed in liver, spleen, placenta, epidermis, central nervous system. These receptors are able to form homo and heterodimers with other nuclear receptors and due to this heterodimerizing ability, RXR functions as master regulators producing diverse physiological effects. Three subtypes of RXR exist; alpha, beta and gamma. Retinoid X receptor alpha (RXR-alpha) has potential roles in metabolic signaling pathways, skin alopecia, dermal cysts, cardiac development, insulin sensitization etc. Therefore screening environmental chemicals on RXR-alpha signaling can be used for the studies focused on such therapeutic applications. For quantification of RXR-alpha ligands signaling, GeneBLAzer RXR alpha-UAS-bla HEK 293T (Life Technologies, Carlsbad, CA) cells containing a beta-lactamase reporter-gene under control of Retinoid X receptor-alpha response element were used to screen Tox21 10K library.
Tox21 Assay Protocol Summary: RXR-alpha HEK 293T cells were dispensed at 2,000 cells/6 uL of assay medium containing 2% charcoal-stripped FBS using a Multidrop Combi (ThermoFisher Scientific, Waltham, MA) dispenser. The assay was performed in black wall/clear-bottom 1536-well plates (Greiner Bio-One North America Inc. Monroe, NC). 9-cis retinoic acid was used as a positive control in the agonist mode screen. After the assay plates were incubated at 37 C and 5% CO2 for 5 hr, 23 nL of compounds dissolved in DMSO, positive controls or DMSO only were transferred to the assay plate by a Pintool station (Kalypsys, San Diego, CA). The assay plates were incubated at 37 C and 5% CO2 for 16 hr. One uL of LiveBLAzer B/G FRET substrate (Life Technologies) was added using a Flying Reagent Dispenser (Aurora Discovery, San Diego, CA) and the plates were incubated at room temperature for 2 hr. Fluorescence intensity (405 nm excitation, 460/530 nm emission) was measured using an Envision plate reader (PerkinElmer, Shelton, CT).
Potency is read from the fitted curve at half-maximal effect.

Chain of Retinoic acid receptor RXR-alpha (Homo sapiens) (P19793 whole entry, looked up): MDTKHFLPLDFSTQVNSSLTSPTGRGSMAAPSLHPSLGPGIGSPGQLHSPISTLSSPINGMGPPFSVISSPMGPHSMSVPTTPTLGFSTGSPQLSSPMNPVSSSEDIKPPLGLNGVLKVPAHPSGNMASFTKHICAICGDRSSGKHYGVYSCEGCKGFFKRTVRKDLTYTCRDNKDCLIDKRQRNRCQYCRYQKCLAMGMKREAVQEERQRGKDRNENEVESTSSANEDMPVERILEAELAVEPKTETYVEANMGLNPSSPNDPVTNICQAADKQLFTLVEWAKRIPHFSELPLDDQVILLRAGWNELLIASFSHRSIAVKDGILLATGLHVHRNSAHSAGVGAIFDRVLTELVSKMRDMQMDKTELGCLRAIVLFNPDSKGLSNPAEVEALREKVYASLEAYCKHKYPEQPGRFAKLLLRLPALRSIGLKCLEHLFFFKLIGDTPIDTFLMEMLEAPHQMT

Compound | Potency
O=C(O)c1nc(Cl)ccc1Cl | inactive
O=S(=O)(O)O | inactive
CCCCn1cc[n+](C)c1 | inactive
CCCn1cc[n+](C)c1 | inactive
COP(=O)(OC)OC=C(Cl)Cl | inactive
COCC(=O)N(c1c(C)cccc1C)C(C)C(=O)OC (stereo not given) | inactive
OCCOc1ccccc1 | inactive
O=c1[nH]c(=O)n(Cl)c(=O)n1Cl | inactive
CCCCCCCCCCCCOS(=O)(=O)O | inactive
CC(Cl)(Cl)C(=O)O | inactive
O=C(O)C(Cl)Cl | inactive and 3.09 µM (active)
O=C(O)COc1ccc(Cl)cc1Cl | inactive
Oc1ccccc1-c1ccccc1 | inactive
CCCCCC[n+]1ccccc1 | inactive
COc1ccc(N)cc1 | inactive
CCCCCCCCCCCCCCCCn1cc[n+](C)c1 | inactive
COc1ccccc1N | inactive
CC[N+](CC)(CC)CC | inactive
CCCC[N+]1(C)CCCC1 | inactive
CC(=O)O | inactive

Compound | Potency
Cc1cc(Cl)ccc1N | inactive
Nc1ccc(-c2ccc(N)cc2)cc1 | inactive
CCC[N+]1(C)CCCC1 | inactive
CC[n+]1ccccc1 | inactive
CCCC[n+]1ccc(C)cc1 | inactive
N#CS | inactive
O=c1nc(O)n(Cl)c(=O)n1Cl | inactive
Cc1cc(Cl)ccc1OCC(=O)O | inactive
CCNc1nc(Cl)nc(NCC)n1 | inactive and 12.2 µM (active)
C1CCC(NC2CCCCC2)CC1 | inactive
O=C(O)c1ccccc1O | inactive
O=[N+]([O-])O | inactive and 21.9 µM (active)
O=[N+]([O-])c1ccccc1O | inactive
O=C(O)CCl | inactive
Nc1ccc(-c2ccc(N)c(Cl)c2)cc1Cl | inactive
CC[N+]1(C)CCCC1 | inactive
CCCCCCn1cc[n+](C)c1 | inactive
CCn1cc[n+](C)c1C | inactive
O=C(O)CC(O)(CC(=O)O)C(=O)O | inactive
CCC[N+]1(C)CCCCC1 | inactive
